Source: ChEMBL document CHEMBL3988442, “University of Dundee, Small-Polar-MMV Screening Library” (2021)

molecular target: AMP-activated protein kinase, AMPK (Homo sapiens) (UniProt P54646+O43741+P54619+Q9UGJ0+Q9Y478+Q13131+Q9UGI9); assay: AMP-dependent Kinase enzyme assay. An in vitro enzyme assay that detects ADP turnover that is directly proportional to AMPK activity. This uses naive AMPK that is activated during the assay with MK-8722; format: functional; design: scale not given: direction of the effect not stated beside the values; conditions: 30 µM

SMILES	Percent Effect
CC(C)c1nn(C)cc1CNCc1ccnc(N(C)C)c1	-4.28%
CCN1CCN(c2ccccc2NC(=O)NCc2ccon2)CC1	2.14%
COc1ccc2c(c1OC)Cc1c-2nc(N)c(C#N)c1C1CCOC1 (stereo not given)	24.3%
CSc1ccc(OCCN2CCNC(=O)CC2)cc1	9.33%
CNC(=O)c1cn2cc(-c3cccc(Cl)c3)n(CC3CC3)c(=O)c2n1	-3.37%
Cc1cc(C)n(CC(C)NC(=O)C2(c3ccccc3F)CC2)n1 (stereo not given)	-3.82%
Cc1ncccc1C(=O)Nc1cccc(Cn2ccccc2=O)c1	3.58%
CCc1cnc(N)nc1NCCC(=O)NC1CCCCC1	-4.74%
c1cnc(N2CCC(OCC3CCCCO3)CC2)nc1 (stereo not given)	2.8%
CCc1ncc2c(n1)CN(c1cc(N3CCN(C)CC3)nc(N)n1)C2	-137%
CN(C)Cc1cn(-c2ccccc2C(=O)NCC2CCCCN2C)cn1 (stereo not given)	-15.9%
O=C(CC1CCc2ccccc21)NC1(C(=O)O)CCOCC1 (stereo not given)	-0.354%
CCc1onc(C)c1C(=O)N1CCN(c2ncc3c(n2)CCOC3)CC1	13%
Cc1nn(C)c(C)c1CCC(=O)NCC1(C(N)=O)CCOCC1	1.16%
CN(CCSc1nncn1CC(F)(F)F)c1ccccc1	8.89%
Clc1cc(NCc2ccncc2)nc2[nH]ccc12	-59.2%
Cc1ncc(C(=O)N2CCOC(C(=O)N3CCCCC3)C2)c(C)n1 (stereo not given)	-4.59%
CC(C)Oc1ncccc1CNC(=O)NC(C)c1cccs1 (stereo not given)	-3.91%
CSCCC1c2nc[nH]c2CCN1Cc1[nH]c2ccc(F)cc2c1C (stereo not given)	2.26%
CCOc1ccc(C(=O)NC2CCN(c3ncccn3)CC2)cc1C	0.756%

SMILES	Percent Effect
CCNc1ncc(C(=O)NCc2csc(C)n2)cn1	-2.12%
O=C(c1nc(N2CCCC2)ncc1Cl)N1CCN(Cc2ccsc2)CC1	7.12%
CC(C)C(=O)NCCc1nc(-c2ccncc2)n[nH]1	10.7%
NC(=O)C1CCN(C(=O)NC(Cc2ccccc2)C(F)(F)F)CC1 (stereo not given)	0.0823%
CC(C)n1ccnc1C1CCN(c2nccc(C(F)(F)F)n2)CC1	15.9%
CC(Cn1cncc1-c1cnn(Cc2ccccc2)c1)N1CCCCC1 (stereo not given)	7.07%
Cc1ccc(F)c2c1N(C(=O)c1ccc(S(C)(=O)=O)cc1)CCC2	0.782%
Cc1ocnc1C(=O)N1CC[C@@]2(O)CCN(C(=O)N3CCCC3)C[C@H]2C1	6.59%
CCn1cc(CN2CCC(c3ncc(Cl)cc3S(C)(=O)=O)CC2)c(C)n1	4.95%
Cc1nc(CNC(=O)c2cc(COc3ccccc3)[nH]n2)n[nH]1	7.31%
CCOC(=O)c1n[nH]cc1CN1CCCC(N(C)Cc2ccccc2)C1 (stereo not given)	-0.954%
Cc1ncc(CNC(=O)NCC(C)Oc2ccccc2F)s1 (stereo not given)	6.1%
CNc1cc2c(nn1)CCN(C(=O)c1ccccc1-n1cccn1)C2	-15.3%
Cc1ccc(C(=O)NC2CCCN(CC(N)=O)C2)c(=O)[nH]1 (stereo not given)	2.52%
CN1C[C@@H]2CC[C@H](CC1=O)N2C(=O)c1ccc(-c2ccccc2)[nH]c1=O	12.5%
CN(C)CCN(Cc1ccc(F)cc1)C(=O)c1ccn(C)c(=O)c1	9.83%
c1cn(Cc2ccc(N3CCCN(C4CCCC4)CC3)nc2)cn1	11.7%
CCNC(=O)[C@@H]1C[C@@H](N)CN1C(=O)c1cc2ccccc2[nH]1	8.12%
c1cnc(N2CCC(c3nccn3CC3CC3)CC2)nc1	9.63%
CNC(=O)c1cccnc1NCc1ccc(Cn2ccnc2)cc1	-1.78%
